# Assay results reported in PubChem BioAssay.
# Calls of active or inactive are those of the source.
# Tests used:
# Albumin (Bos taurus) = Albumin (Bos taurus) (UniProt P02769); assay: compounds binding labelled BSA control protein – biochemical, small-molecule microarray, Alexa647 label, 635/667 nm fluorescence, artefact control for SMM control protein annotation, profiling panel (AID 1118); details: BSA-A647 binding, fluorescence 635 nm, higher = more signal;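 note: score merges 667 nm emission intensity and signal-to-noise per printed compound spot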
# [1] = probe aXIP binding to arrayed compounds – biochemical, NeuroSMM set, 635/667 nm fluorescence, primary screen (AID 1119); details: small-molecule microarray, higher = more signal, called active from +8 up or from −8 down;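 note: probe is the protein aXip251-270 applied at 1 µg/mL to compound-printed slides; binding of probe to printed compounds measured as 667 nm fluorescence plus signal to noise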
# [2] = probe aNOTCH3 binding on compound microarray – biochemical, small-molecule microarray, 635/667 nm fluorescence, primary screen (AID 1120); details: higher = more signal;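 note: probe is a biotin-tagged antibody raised against NOTCH3 rather than NOTCH3 protein; score merges spot fluorescence near 667 nm with spot signal to noise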
# [3] = probe aNOTCH2 binding on compound microarray – biochemical, small-molecule microarray, 635/667 nm fluorescence, primary screen (AID 1121); details: higher = more signal;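 note: score merges feature fluorescence read at 667 nm with its signal to noise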
# [4] = target: Carbonic anhydrase 2 (Homo sapiens) (UniProt P00918); assay: compounds binding carbonic anhydrase 2 – biochemical, small-molecule microarray, Alexa647-labelled CAII, profiling panel (AID 1122); details: CAII-A647 binding fluorescence, higher = more signal
# [5] = COS7 lysate on small-molecule microarray, probe aHis, 635 nm (AID 1123); details: COS7 cell lysate, fluorescence, higher = more signal;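 note: z-score combines 667nm fluorescence intensity with signal-to-noise per printed compound spot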
# [6] = probe aLAP1 signal on lysate-treated microarray – cell lysate, small-molecule microarray, COS7 lysate, primary screen (AID 1124); details: probe aLAP1, fluorescence, higher = more signal;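 note: lysate comes from COS7 cells expressing LAP1 and is applied at 0.3 µg/mL; score merges spot fluorescence near 667 nm with signal-to-noise over triplicate slides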
# Sam68 (KHDRBS1) = assay: compounds binding KHDRBS1 protein – biochemical, small-molecule microarray, 635 nm fluorescence, primary screen (AID 1125); details: higher = more signal;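 note: score merges 667 nm channel intensity with signal to noise over triplicate slides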
# [7] = test system: Chordin-like protein 2 (CHRDL2); assay: compounds binding chordin-like 2 – biochemical, small-molecule microarray, 635 nm fluorescence, primary screen (AID 1126); details: fluorescence 635 nm, higher = more signal;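 note: printed compound slides probed with Chrdl2 protein at 4 µg/mL for 1 h at 4 C; score merges 667 nm emission intensity with signal to noise over three replicate slides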
# [8] = target: Concanavalin-A (Canavalia ensiformis) (UniProt P02866); assay: compounds binding concanavalin A lectin – biochemical, small-molecule microarray, Alexa647 label, 635 nm, artefact control for SMM control protein annotation, primary screen (AID 1127); details: ConA-A647 binding fluorescence, higher = more signal;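 note: z combines 667 nm emission intensity with signal-to-noise across three replicate slides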
# Concanavalin-A (Canavalia ensiformis), sequence (P02866 whole entry, looked up): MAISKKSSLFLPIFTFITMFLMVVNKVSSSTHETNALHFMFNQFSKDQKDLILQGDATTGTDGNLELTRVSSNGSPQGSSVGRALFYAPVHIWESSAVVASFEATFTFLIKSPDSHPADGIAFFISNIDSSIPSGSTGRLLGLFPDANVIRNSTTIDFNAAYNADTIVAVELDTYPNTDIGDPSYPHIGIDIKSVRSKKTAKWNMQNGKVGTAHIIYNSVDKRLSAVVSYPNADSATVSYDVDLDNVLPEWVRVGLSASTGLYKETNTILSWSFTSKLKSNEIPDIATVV
# Albumin (Bos taurus), sequence (P02769 whole entry, looked up): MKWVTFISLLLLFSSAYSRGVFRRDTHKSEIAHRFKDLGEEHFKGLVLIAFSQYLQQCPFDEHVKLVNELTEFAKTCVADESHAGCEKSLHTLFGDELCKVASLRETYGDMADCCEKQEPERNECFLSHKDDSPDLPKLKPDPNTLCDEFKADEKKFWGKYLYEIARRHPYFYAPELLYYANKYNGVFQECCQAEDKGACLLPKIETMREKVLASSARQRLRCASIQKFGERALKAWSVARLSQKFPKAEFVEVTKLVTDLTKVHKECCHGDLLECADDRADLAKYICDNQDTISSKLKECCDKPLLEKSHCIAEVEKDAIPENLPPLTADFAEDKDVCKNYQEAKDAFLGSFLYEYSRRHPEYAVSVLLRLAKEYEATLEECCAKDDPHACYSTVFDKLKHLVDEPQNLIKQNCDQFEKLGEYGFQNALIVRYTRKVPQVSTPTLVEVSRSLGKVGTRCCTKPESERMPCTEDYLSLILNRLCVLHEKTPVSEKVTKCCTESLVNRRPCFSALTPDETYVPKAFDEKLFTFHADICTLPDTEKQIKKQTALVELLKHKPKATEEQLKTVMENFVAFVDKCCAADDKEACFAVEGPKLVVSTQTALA
Structure (SMILES),composite z-score (Albumin (Bos taurus)),composite Z-score [1],composite z-score [2],composite z-score [3],composite z-score [4],composite z-score [5],composite z-score [6],composite z-score (Sam68 (KHDRBS1)),composite z-score [7],composite z-score [8]
CC(C)CNC(=O)[C@@]1(c2ccc([N+](=O)[O-])cc2)CC(=O)N(C2CCCCC2)[C@@H]1c1ccc(CO)cc1,0.819,1.08 (inactive),-0.191,-0.123,0.714,2.05,0.571,0.244,0.0971,0.213
Nc1cc(Br)ccc1C(=O)O,0.235,2.13 (inactive),0.0026,-0.117,0.18,-0.12,-0.0137,0.213,-0.079,0.713
COCCCNC(=O)[C@@]1(c2ccc([N+](=O)[O-])cc2)CC(=O)N(C(C)C)[C@@H]1c1ccc(CO)cc1,0.224,-0.786 (inactive),-0.424,-0.0282,0.729,0.198,1.25,0.353,0.454,-1.5
O=C1C2C=CC(C(O)c3cccc(O)c3)N(Nc3ccccc3)C2C(=O)N1c1ccccc1 (stereo not given),0.818,0.365 (inactive),0.185,-0.155,0.792,0.653,0.069,0.16,-0.201,0.338
[N-]=[N+]=NCc1ccccc1[C@H]1OC(c2ccc(OCCCO)cc2)=N[C@@]1(CCS(=O)(=O)c1ccccc1)C(=O)NCc1ccccc1,0.852,0.421 (inactive),0.281,0.0323,0.435,1.6,0.0714,1.24,0.187,1.13
COc1ccc([Si](C)(C)[C@H]2[C@H](CCO)O[C@@]3(C(=O)N(Cc4ccccc4)c4ccc(N5C(=O)c6ccccc6Oc6ccccc65)cc43)[C@@H]2C)cc1,0.467,-0.216 (inactive),-0.0984,-0.106,0.532,1.47,0.62,0.442,0.214,0.823
CCCCCN1CC=CC23O[C@@H]4/C=C\CCC(C)OC(=O)C4[C@H]2C(=O)N(CCCCCCO)[C@@H]3C1=O (stereo not given in full),0.548,0.928 (inactive),-0.311,-0.164,0.781,0.84,1.57,0.623,-0.41,-0.296
CN1C(=O)C2C=CC(C(O)c3cc(C(F)(F)F)cc(C(F)(F)F)c3)N(NC(=O)OC(C)(C)C)C2C1=O (stereo not given),1.04,0.622 (inactive),0.465,0.0753,0.604,2.87,0.403,1.3,-1.08,1.17
COCCCNC(=O)[C@@]1(c2ccc([N+](=O)[O-])cc2)CC(=O)N(CC23CC4CC(CC(C4)C2)C3)[C@@H]1c1ccc(CO)cc1I,0.0824,0.197 (inactive),-0.0751,-0.0561,0.126,1.61,0.159,0.745,-0.348,0.905
COc1ccc([Si](C)(C)[C@@H]2[C@@H](CCn3cc([C@H](O)c4ccccc4)nn3)O[C@]3(C(=O)N(Cc4cccc(N5C(=O)c6cccc7cccc5c67)c4)c4ccccc43)[C@H]2C)cc1,0.371,0.0425 (inactive),-0.157,-0.155,0.405,0.992,-0.64,0.173,-1.09,0.234
COCCOC(=O)N1C(=O)[C@@]2(c3ccccc31)[C@H](c1ccc(OCCO)cc1)N1[C@H](c3ccccc3)[C@H](c3ccccc3)OC(=O)[C@H]1[C@@H]2C(=O)N1CCCCCCC1,0.915,7.84 (inactive),2.31,1.18,1.08,5.33,1.22,1.35,1.7,1.24
COc1cc(NN2C(C(O)C3CCCCC3)C=CC3C(=O)N(c4ccccc4)C(=O)C32)cc(OC)c1OC (stereo not given),1.07,1.13 (inactive),0.0205,0.0888,0.712,2.65,0.605,1.3,-1.5,1.11
C=C(COC)C(=O)CC[C@H](OC(C)=O)c1ccc(OCCO)cc1,-0.0592,-0.308 (inactive),-0.0362,-0.0971,0.549,0.523,2.46,0.666,0.569,0.488
CC(C)[C@H]1NC(=O)[C@@]23C(=O)N[C@@H](Cc4ccccc4)C2[C@H](C)[C@@]2(C)O[C@H]2C3/C=C/C/C=C\CNC(=O)[C@H](Cc2ccccc2)NC1=O (stereo not given in full),0.347,0.167 (inactive),0.204,-0.19,0.318,0.836,0.582,1.29,0.908,0.273
COCCOC(=O)N1C(=O)[C@@]2(c3cc(C#CC4=CCCCC4)ccc31)[C@H](c1ccc(O)cc1)N1[C@H](c3ccccc3)[C@H](c3ccccc3)OC(=O)[C@H]1[C@@H]2C(=O)NC[C@H](O)c1ccccc1,0.613,0.225 (inactive),0.158,-0.148,0.27,1.68,1.02,1.3,0.642,0.935
O=C1OCC=C[C@H]2OC34C=CCN(c5ccc6ccccc6c5)C(=O)[C@H]3N(CCCCCO)C(=O)[C@@H]4[C@@H]12 (stereo not given in full),0.712,-0.834 (inactive),-0.292,-0.0176,0.309,1.25,-0.148,-0.702,-1.27,-0.388

Structure (SMILES),composite z-score (Albumin (Bos taurus)),composite Z-score [1],composite z-score [2],composite z-score [3],composite z-score [4],composite z-score [5],composite z-score [6],composite z-score (Sam68 (KHDRBS1)),composite z-score [7],composite z-score [8]
[N-]=[N+]=NC[C@H](Cc1ccccc1)NC(=O)c1ccccc1,0.494,-0.0662 (inactive),0.056,-0.0783,0.294,0.12,-0.0013,-0.258,0.433,-0.855
COC(=O)[C@@]1(Cc2ccc(F)cc2)[C@H]2c3cc(C(=O)N4CCCC4)n(CC4CC4)c3C[C@H]2CN1C(=O)c1ccccc1,0.87,1.5 (inactive),1.07,0.416,0.765,2.99,0.888,1.3,-0.621,0.553
CCOC(=O)C=Cc1ccccc1O,0.725,-0.116 (inactive),0.186,0.0295,0.188,0.466,0.163,1.01,0.0871,0.591
COc1cc(NN2C(C(O)c3ccc(I)cc3)C=CC3C(=O)N(c4ccccc4)C(=O)C32)cc(OC)c1OC (stereo not given),0.499,1.59 (inactive),0.185,-0.0501,0.758,3.02,0.0865,1.32,-0.357,1.01
CC(C)C[C@@H]1NC(=O)[C@H]2C[C@@H](C(=O)NCCCCCN)[C@@H](c3cccc(OCCO)c3)N2C1=O,0.299,1.26 (inactive),-0.495,-0.146,0.695,1.27,1.16,0.166,0.292,0.661
O=C(O)[C@H]1C[C@H]2C(=O)N[C@@H](Cc3ccccc3)C(=O)N2[C@H]1c1cccc(OCCO)c1,-1.09,0.309 (inactive),0.182,-0.0609,0.634,0.26,-0.0699,1.05,1.01,0.95
CCOC(=O)C1=C[C@@H](c2ccccc2)N(S(=O)(=O)c2ccc(C)cc2)[C@H]1c1ccccc1,0.612,0.185 (inactive),0.0636,-0.022,0.0593,-0.136,0.326,0.582,0.512,0.759
O=C1[C@@]23C=C(Br)[C@H](C[C@@H]2COC3)[C@@]12CO2,-0.512,0.395 (inactive),0.147,-0.153,-0.0903,0.301,-0.0796,0.206,0.532,0.459
O=C1N(CCS(=O)(=O)c2ccccc2)Cc2ccccc2[C@@H]2OC(c3ccc(OCCCO)cc3)=N[C@]12CCS(=O)(=O)c1ccccc1,0.0789,0.02 (inactive),0.128,0.123,0.628,2.98,0.638,1.31,1.15,1.11
O=C1O[C@H](c2ccccc2)[C@H](c2ccccc2)N2[C@H]1[C@@H](C(=O)N1CCCCCCC1)[C@]1(C(=O)Nc3ccc(C#CC4(O)CCCCCC4)cc31)[C@H]2c1ccc(O)cc1,-0.0339,5.24 (inactive),1.77,0.956,0.705,3.64,1.42,1.29,1.39,1.07
C=C(COC)/C(=C/C[C@H](OC(C)=O)c1cccc(OCCO)c1)c1cnc2ccccc2c1,0.497,0.0575 (inactive),0.0556,-0.0817,0.917,0.109,0.267,1.24,1.35,1.05
Cc1nc2cc(Br)ccc2c(=O)n1Cc1cccc(O)c1,0.417,0.0614 (inactive),-0.119,-0.12,0.218,1.28,1.09,0.968,1.04,0.799
Cc1cccc([C@H]2C[C@H]3C(I)=C[C@@H]2C(=O)[C@]32CO2)c1,-0.883,0.694 (inactive),-0.199,-0.112,0.0705,-0.55,0.466,-0.5,0.645,-0.478
COc1ccc(C(=O)Nc2cccc(CN3C(=O)[C@]4(O[C@H](CCn5cc([C@H](O)c6ccccc6)nn5)[C@@H]([Si](C)(C)c5ccc(OC)cc5)[C@@H]4C)c4ccccc43)c2)cc1,-0.215,-0.213 (inactive),0.0916,-0.0986,0.169,0.18,-0.206,0.962,0.153,0.587
CC(CO)N1C(=O)[C@@H]2[C@H]3C(=O)OCC=C[C@H]3OC23C=CCN(c2ccc(Cl)cc2)C(=O)[C@@H]13 (stereo not given in full),-1.68,-0.243 (inactive),-0.454,-0.161,0.935,-0.224,-0.191,-0.598,-2.12,-2.16
CCOC(=O)C[C@H]1[C@H](OC(=O)c2ccc(-c3ccccc3)cc2)[C@@H](NC(=O)Cc2ccc(OC)cc2)c2cc(OCCCO)ccc2N1C(=O)Cc1ccc(OC)cc1,0.793,-0.263 (inactive),-0.0647,-0.112,-0.0866,0.584,0.234,0.496,-0.565,-0.0542
